# Reference: PubChem BioAssay (Tox21)
# Records with an inconclusive call do not appear. The source made the active and inactive calls. Calls follow the shape of the dose curve; as a rule, active = well fitted cell-killing curve with a large enough effect in the repeat runs; inconclusive = weak or mixed curves, or effect the other way; inactive = flat fitted curve, though single readings scatter.
# Assay: cAMP Responsive Elements (CRE) small molecule antagonists, cell-based qHTS assay: qHTS cell viability counter screen (AID 2060913); also: nearly all actives have a fitted effect of over 40% in size
# Details: CRE-bla HEK293T viability, CellTiter-Glo luminescence, 5 h; series mostly up to 92.4 µM; viability change, negative = cytotoxic: at the top concentration
# In short: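 Cytotoxicity counter screen multiplexed with the CRE-bla antagonist read: HEK293T cells in DMEM with dialyzed FBS and 25 mM HEPES were treated 3 hrs under 0.25 uM final NKH477, then viability measured by CellTiter-Glo luminescence.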
# % is scaled to controls: 0 for no effect and ±100 for the full control effect; potency is read from the fitted curve at half-maximal effect.
Compound,"viability change, negative = cytotoxic",Potency
COc1cc2c(cc1OC)[C@@H]1CC(=O)[C@@H](CC(C)C)CN1CC2,0.6% [at 42.5 µM] (inactive),
CCc1cccc2c3c([nH]c12)C(CC)(CC(=O)O)OCC3 (stereo not given),,inactive
OCCCCCCCl,-11.4% (inactive),
C=COCCCC,8.42% (inactive),
O=C(O)c1cccc(C(F)(F)F)c1,-4.39% (inactive),
C/C=C/C(=O)CCCC,6.25% (inactive),
CC(C)C(O)(c1ccc(OC(F)(F)F)cc1)c1cncnc1 (stereo not given),10.9% (inactive),
NC=O,,inactive
Nc1ccc(S(=O)(=O)Nc2nccs2)cc1,,inactive
CC(N)C12CC3CC(CC(C3)C1)C2 (stereo not given),3.48% [at 42.5 µM] (inactive),
CC(C)O.CC(C)O.CCOC(=O)/C=C(\C)O.CCOC(=O)/C=C(\C)O.[Ti],7.89% (inactive),
C=CC(=O)OCC1CCCO1 (stereo not given),0.589% (inactive),
O=C(O)c1ccc(OCCN2CCCCC2)cc1,-1.02% [at 42.5 µM] (inactive),
Cc1cc(O)c(Cl)cc1C,0.451% (inactive),
C[C@H]1COc2c(C3(N)CC3)c(F)cc3c(=O)c(C(=O)O)cn1c23,5.59% [at 42.5 µM] (inactive),
CC1(C)C(=O)N(Cl)C(=O)N1Cl,,inactive
O=C(O)c1ccc(C(=O)O)cc1,,inactive
Fc1ccccc1-c1ccccc1,-9.66% (inactive),
Cn1ccc2cc3c(cc21)CCN3C(=O)Nc1cccnc1,-0.701% [at 18.9 µM] (inactive),
CN(C)N=Nc1ccccc1,-4.53% (inactive),

Compound,"viability change, negative = cytotoxic",Potency
OC[C@@H](O)[C@@H](O)CO,-1.98% (inactive),
CC(=O)OCCOC(C)=O,,inactive
CC(C)(C)c1ccc(O)c(O)c1,,inactive
c1ccc2[nH]ccc2c1,,inactive
C1=CCC2CC=CC2C1 (stereo not given),0.0834% (inactive),
CC1=C(/C=C/C(C)=C/C=C/C(C)=C/C(=O)Nc2ccc(O)cc2)C(C)(C)CCC1,-0.105% [at 42.5 µM] (inactive),
CCCCC(CC)CN=C(N)NC(N)=NCCCCCCN=C(N)NC(N)=NCC(CC)CCCC (stereo not given),,21.1 µM (active)
Nc1ccc(C(=O)Nc2ccccc2N)cc1,-2.26% [at 42.5 µM] (inactive),
CCCCCCCCN(C)C,2.13% (inactive),
COc1cccc(CCc2ccccc2OCC(CN(C)C)OC(=O)CCC(=O)O)c1 (stereo not given),-1.32% [at 42.5 µM] (inactive),
CCOC=C(C(=O)OCC)C(=O)OCC,6.22% (inactive),
CCC(=O)O[C@]1(C(=O)COC)[C@@H](C)C[C@H]2[C@@H]3CCC4=CC(=O)C=C[C@]4(C)C3(F)[C@@H](O)C[C@@]21C (stereo not given in full),-0.85% [at 42.5 µM] (inactive),
O=c1[nH]c(=O)n([C@H]2O[C@H](CO)[C@@H](O)[C@@H]2O)cc1/C=C\Br,4.18% [at 42.5 µM] (inactive),
NC(=O)COCCN1CCN(C(c2ccccc2)c2ccc(Cl)cc2)CC1 (stereo not given),0% [at 42.5 µM] (inactive),
CCCCCCCCCCl,6.53% (inactive),
CCCCCCCCCCCCCC=O,-4.53% [at 8.39 µM] (inactive),
COc1cc(N)c(Cl)cc1C(=O)NC1CCN(Cc2ccccc2)CC1,1.34% [at 42.5 µM] (inactive),
CCOC(=O)C1=NOC(c2ccccc2)(c2ccccc2)C1,1.1% (inactive),
COc1ccc(CCO)cc1,0.775% (inactive),
COc1cc2c(Nc3ccc(Br)cc3F)ncnc2cc1OCC1CCN(C)CC1,-0.808% [at 42.5 µM] (inactive),
